Reference: publication PMC7862700, “An all-to-all approach to the identification of sequence-specific readers for epigenetic DNA modifications on cytosine”

Tests used:
Test in all cases: DAPPL (digital affinity profiling via proximity ligation, sequencing); 10 mM Tris-HCl pH 7.5, 50 mM NaCl, 1 mM DTT, 4% glycerol, room temperature, 30 min; GST-TFs on glutathione beads, 16-mer random dsDNA library, 0.1% formaldehyde crosslink after washing; high values mean tight binding
[1] = target: T1, FLI1 (Homo sapiens, UniProt Q01543 1-452); conditions: protein: recombinant; tags: N-terminal GST; dsDNA, one strand shown
T1 sequence: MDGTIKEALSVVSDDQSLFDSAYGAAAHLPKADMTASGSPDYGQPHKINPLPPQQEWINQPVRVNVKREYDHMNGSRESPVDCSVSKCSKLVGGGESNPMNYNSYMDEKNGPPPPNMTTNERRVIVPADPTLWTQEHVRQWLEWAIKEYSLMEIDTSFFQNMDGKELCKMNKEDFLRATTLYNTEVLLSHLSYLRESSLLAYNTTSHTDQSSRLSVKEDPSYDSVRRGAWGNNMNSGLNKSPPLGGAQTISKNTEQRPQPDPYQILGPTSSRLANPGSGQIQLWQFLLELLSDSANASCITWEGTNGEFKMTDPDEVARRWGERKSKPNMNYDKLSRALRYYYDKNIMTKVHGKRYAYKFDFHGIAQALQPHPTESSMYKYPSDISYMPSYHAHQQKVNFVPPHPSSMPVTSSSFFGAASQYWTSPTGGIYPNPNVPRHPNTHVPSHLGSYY
In short: (§1)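 The binding signal reported is, for every hexamer, its read frequency for a factor over its read frequency for the tag-only sample. Reads came from pools of yeast-expressed, GST-fused human transcription factors on glutathione beads, barcoded with DNA and mixed with that sample, which were incubated with 200 nmole of a random double-stranded 16-mer DNA library in Tris/NaCl/DTT/glycerol buffer at room temperature for 30 min. After washing, the pools were crosslinked with 0.1% formaldehyde, proximity-ligated with BsaI/T4 ligase for 1 h at 37 °C, PCR-amplified and sequenced on an Illumina NextSeq500.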

[2] = target: T2, ELK1 (Homo sapiens, UniProt P19419 1-428); conditions: protein: recombinant; tags: N-terminal GST; dsDNA, one strand shown
T2 sequence: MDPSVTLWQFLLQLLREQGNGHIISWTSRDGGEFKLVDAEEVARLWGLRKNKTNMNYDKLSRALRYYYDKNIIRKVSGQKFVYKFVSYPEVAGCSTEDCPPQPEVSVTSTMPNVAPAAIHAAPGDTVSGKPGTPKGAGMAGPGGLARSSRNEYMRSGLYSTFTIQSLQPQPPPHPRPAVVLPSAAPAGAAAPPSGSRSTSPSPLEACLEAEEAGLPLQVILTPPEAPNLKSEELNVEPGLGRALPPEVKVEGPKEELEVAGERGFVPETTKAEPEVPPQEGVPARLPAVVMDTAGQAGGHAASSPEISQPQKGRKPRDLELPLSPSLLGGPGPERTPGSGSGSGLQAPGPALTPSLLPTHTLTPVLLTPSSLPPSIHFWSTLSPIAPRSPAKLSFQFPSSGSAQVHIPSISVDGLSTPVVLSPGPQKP
In short: as §1

[3] = target: T3, GABPA (Homo sapiens, UniProt Q06546 1-454); conditions: protein: recombinant; tags: N-terminal GST; dsDNA, one strand shown
T3 sequence: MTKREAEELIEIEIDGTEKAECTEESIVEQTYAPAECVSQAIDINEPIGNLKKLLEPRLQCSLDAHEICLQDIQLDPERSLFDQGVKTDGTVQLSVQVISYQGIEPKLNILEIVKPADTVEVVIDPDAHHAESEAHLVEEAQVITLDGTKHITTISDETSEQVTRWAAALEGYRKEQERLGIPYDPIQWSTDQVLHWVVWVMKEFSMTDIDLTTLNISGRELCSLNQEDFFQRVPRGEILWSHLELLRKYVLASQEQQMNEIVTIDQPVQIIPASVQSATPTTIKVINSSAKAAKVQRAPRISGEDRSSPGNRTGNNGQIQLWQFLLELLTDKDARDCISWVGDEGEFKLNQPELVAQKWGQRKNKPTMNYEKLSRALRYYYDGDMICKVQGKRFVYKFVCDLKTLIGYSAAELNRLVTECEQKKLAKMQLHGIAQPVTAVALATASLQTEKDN
In short: as §1

[4] = target: T4, ERG (Homo sapiens, UniProt P11308 1-479); conditions: protein: recombinant; tags: N-terminal GST; dsDNA, one strand shown
T4 sequence: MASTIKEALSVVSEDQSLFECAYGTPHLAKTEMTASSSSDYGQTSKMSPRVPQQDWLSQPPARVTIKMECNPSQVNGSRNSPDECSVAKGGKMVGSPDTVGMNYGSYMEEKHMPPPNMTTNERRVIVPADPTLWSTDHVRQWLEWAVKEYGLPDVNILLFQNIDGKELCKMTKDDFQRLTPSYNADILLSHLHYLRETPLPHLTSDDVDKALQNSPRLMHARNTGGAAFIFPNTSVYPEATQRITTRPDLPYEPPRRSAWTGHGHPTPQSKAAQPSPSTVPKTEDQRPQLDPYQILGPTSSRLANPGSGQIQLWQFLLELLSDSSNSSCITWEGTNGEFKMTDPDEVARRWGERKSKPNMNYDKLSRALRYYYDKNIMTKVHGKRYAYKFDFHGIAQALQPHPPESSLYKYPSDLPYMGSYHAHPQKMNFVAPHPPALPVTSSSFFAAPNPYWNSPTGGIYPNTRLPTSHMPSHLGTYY
In short: as §1

[5] = target: ELF1 (Homo sapiens, UniProt P32519 1-619); conditions: protein: recombinant; tags: N-terminal GST; dsDNA, one strand shown
ELF1, sequence (P32519 whole entry): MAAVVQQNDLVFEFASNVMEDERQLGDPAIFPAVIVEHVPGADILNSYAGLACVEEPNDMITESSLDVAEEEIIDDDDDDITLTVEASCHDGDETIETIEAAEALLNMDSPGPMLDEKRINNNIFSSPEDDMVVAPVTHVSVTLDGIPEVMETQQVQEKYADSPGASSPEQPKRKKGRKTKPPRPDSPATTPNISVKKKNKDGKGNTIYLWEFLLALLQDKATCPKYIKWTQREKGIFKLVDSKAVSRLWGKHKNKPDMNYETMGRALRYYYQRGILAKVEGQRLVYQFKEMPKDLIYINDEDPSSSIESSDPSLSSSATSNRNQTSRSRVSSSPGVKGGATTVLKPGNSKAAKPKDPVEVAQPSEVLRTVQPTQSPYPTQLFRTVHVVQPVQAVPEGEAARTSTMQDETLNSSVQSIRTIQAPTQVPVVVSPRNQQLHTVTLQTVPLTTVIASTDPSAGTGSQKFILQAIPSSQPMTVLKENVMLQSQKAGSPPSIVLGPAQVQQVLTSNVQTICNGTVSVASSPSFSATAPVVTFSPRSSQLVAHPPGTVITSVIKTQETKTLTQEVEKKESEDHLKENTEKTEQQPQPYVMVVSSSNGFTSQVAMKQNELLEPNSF
In short: as §1

[6] = target: T5, EHF (Homo sapiens, UniProt Q9NZC4 1-300); conditions: protein: recombinant; tags: N-terminal GST; dsDNA, one strand shown
T5 sequence: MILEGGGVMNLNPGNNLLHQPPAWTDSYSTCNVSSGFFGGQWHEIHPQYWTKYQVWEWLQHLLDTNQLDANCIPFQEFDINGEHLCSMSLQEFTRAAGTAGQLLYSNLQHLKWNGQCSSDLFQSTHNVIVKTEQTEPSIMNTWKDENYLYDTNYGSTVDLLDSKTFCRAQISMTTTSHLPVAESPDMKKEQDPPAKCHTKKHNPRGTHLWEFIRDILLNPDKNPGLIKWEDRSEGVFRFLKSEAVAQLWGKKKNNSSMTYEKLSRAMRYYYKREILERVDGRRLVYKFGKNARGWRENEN
In short: as §1

[7] = target: SPI1 (Homo sapiens, UniProt P17947 1-270); conditions: protein: recombinant; tags: N-terminal GST; dsDNA, one strand shown
In short: as §1

[8] = target: SPIB (Homo sapiens, UniProt Q01892 1-262); conditions: protein: recombinant; tags: N-terminal GST; dsDNA, one strand shown
SPIB, sequence (Q01892 whole entry): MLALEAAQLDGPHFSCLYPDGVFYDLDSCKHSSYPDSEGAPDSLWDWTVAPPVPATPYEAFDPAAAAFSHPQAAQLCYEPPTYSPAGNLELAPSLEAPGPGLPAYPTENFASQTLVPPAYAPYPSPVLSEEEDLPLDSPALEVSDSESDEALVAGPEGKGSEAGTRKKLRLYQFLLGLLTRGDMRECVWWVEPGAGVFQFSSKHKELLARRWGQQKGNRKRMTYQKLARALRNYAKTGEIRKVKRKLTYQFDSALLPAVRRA
In short: as §1

[9] = target: T6, ELK3 (Homo sapiens, UniProt P41970 1-407); conditions: protein: recombinant; tags: N-terminal GST; dsDNA, one strand shown
T6 sequence: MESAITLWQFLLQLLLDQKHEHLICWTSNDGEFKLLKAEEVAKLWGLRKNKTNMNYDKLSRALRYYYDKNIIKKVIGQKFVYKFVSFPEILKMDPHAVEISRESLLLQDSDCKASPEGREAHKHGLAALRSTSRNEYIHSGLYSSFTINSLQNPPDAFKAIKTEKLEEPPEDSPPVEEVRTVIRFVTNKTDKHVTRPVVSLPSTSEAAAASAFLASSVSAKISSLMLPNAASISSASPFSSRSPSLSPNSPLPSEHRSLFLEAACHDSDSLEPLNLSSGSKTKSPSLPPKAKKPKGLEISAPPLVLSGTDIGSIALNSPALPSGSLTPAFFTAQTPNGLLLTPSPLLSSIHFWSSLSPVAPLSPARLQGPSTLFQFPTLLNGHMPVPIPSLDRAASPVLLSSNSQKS
In short: as §1

[10] = target: T7, FEV (Homo sapiens, UniProt Q99581 1-238); conditions: protein: recombinant; tags: N-terminal GST; dsDNA, one strand shown
T7 sequence: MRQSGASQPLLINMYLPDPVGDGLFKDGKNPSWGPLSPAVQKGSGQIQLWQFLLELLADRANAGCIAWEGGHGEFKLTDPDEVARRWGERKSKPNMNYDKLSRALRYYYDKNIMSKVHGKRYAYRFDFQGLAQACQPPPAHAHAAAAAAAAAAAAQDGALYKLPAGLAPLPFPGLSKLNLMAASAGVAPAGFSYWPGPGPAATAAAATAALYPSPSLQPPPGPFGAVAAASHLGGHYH
In short: as §1

[11] = target: ETV5 (Homo sapiens, UniProt P41161 1-510); conditions: protein: recombinant; tags: N-terminal GST; dsDNA, one strand shown
ETV5, sequence (P41161 whole entry): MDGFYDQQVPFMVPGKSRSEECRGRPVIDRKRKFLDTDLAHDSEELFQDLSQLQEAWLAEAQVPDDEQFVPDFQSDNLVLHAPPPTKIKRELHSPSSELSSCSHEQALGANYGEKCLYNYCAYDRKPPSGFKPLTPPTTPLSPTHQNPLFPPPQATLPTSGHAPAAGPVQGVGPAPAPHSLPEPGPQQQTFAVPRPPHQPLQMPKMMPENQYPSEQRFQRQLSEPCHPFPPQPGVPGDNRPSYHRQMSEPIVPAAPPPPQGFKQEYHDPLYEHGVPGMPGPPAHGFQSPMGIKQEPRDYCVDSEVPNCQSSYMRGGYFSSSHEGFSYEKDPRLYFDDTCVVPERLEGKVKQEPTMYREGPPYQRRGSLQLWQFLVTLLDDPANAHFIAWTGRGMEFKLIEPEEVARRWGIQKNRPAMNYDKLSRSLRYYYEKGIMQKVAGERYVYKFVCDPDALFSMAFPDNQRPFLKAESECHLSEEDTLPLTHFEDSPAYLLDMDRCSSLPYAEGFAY
In short: as §1

[12] = target: HSF1 (Homo sapiens, UniProt Q00613 1-529); conditions: protein: recombinant; tags: N-terminal GST; chain copies: 3; dsDNA, one strand shown
HSF1, sequence (Q00613 whole entry): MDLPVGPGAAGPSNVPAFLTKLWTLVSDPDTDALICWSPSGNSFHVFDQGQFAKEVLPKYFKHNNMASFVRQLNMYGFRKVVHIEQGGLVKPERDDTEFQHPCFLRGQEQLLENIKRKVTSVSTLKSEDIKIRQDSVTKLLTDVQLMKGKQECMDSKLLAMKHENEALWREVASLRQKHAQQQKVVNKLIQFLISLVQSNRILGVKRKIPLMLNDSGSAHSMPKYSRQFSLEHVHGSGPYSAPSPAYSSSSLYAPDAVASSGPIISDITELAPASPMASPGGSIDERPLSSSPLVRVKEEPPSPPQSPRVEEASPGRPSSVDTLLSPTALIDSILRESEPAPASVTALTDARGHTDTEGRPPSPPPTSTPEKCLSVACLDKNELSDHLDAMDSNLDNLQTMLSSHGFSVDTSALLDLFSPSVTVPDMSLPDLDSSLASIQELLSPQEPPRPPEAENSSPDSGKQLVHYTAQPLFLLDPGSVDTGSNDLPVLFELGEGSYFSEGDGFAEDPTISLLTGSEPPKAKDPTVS
In short: as §1

[13] = target: T8, SPIC (Homo sapiens, UniProt Q8N5J4 1-248); conditions: protein: recombinant; tags: N-terminal GST; dsDNA, one strand shown
T8 sequence: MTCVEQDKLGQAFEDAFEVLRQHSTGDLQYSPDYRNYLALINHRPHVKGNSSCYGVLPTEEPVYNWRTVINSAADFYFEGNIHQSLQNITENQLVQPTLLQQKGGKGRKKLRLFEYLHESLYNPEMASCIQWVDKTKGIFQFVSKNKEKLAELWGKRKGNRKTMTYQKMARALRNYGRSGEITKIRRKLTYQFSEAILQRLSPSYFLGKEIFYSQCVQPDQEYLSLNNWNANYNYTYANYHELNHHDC
In short: as §1

[14] = target: ELF4 (Homo sapiens, UniProt Q99607 1-663); conditions: protein: recombinant; tags: N-terminal GST; dsDNA, one strand shown
ELF4, sequence (Q99607 whole entry): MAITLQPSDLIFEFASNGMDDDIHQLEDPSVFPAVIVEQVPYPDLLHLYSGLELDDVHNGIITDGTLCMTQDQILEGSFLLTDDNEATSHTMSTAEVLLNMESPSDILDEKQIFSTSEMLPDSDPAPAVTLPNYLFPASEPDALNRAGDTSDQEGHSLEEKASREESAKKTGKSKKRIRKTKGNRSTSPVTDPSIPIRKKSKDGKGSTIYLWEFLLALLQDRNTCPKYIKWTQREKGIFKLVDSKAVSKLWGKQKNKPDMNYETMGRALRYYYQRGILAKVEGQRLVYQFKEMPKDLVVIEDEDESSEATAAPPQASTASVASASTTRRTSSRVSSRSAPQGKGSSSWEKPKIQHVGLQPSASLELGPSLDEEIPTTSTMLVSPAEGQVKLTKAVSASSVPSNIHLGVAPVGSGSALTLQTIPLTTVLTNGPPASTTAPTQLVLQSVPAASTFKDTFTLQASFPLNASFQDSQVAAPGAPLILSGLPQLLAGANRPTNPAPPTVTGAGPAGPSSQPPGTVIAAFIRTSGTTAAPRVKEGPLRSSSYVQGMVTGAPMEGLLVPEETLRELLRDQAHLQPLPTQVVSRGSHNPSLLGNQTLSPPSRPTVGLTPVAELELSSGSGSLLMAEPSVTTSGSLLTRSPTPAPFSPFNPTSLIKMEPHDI
In short: as §1

[15] = target: T9, ELK4 (Homo sapiens, UniProt P28324-2 1-405); conditions: protein: recombinant; tags: N-terminal GST; dsDNA, one strand shown
T9 sequence: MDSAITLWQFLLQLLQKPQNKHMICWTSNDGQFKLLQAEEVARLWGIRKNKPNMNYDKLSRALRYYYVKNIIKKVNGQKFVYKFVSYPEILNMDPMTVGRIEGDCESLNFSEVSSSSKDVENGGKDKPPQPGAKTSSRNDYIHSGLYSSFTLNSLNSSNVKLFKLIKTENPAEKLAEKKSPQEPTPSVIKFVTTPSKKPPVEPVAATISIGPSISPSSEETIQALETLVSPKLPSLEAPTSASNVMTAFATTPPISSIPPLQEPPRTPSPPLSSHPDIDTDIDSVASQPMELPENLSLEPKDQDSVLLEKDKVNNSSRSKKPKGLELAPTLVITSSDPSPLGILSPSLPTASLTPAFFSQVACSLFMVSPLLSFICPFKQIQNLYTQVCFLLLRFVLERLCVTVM
In short: as §1

[16] = target: T10, ETV2 (Homo sapiens, UniProt O00321 1-342); conditions: protein: recombinant; tags: N-terminal GST; dsDNA, one strand shown
T10 sequence: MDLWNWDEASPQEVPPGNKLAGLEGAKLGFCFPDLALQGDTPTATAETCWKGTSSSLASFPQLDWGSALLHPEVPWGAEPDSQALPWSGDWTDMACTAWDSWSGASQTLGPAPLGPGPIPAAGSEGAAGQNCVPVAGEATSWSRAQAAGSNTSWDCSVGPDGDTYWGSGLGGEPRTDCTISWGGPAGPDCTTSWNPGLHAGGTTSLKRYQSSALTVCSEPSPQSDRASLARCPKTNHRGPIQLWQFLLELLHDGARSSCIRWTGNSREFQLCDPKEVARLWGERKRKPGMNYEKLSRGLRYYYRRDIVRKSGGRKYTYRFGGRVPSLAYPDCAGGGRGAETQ
In short: as §1

[17] = target: T11, ELF3 (Homo sapiens, UniProt P78545 1-371); conditions: protein: recombinant; tags: N-terminal GST; dsDNA, one strand shown
T11 sequence: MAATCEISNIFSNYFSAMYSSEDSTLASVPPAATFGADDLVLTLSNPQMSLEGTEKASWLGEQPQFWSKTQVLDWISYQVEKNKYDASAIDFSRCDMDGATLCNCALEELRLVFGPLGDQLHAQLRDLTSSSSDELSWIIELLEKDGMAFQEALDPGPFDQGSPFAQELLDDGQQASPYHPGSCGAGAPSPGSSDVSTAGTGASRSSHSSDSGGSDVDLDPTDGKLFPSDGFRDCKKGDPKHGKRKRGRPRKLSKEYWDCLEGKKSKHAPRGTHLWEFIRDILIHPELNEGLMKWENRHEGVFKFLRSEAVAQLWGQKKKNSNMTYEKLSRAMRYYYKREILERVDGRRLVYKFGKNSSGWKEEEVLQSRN
In short: as §1

[18] = target: ETV1 (Homo sapiens, UniProt P50549 1-477); conditions: protein: recombinant; tags: N-terminal GST; dsDNA, one strand shown
ETV1, sequence (P50549 whole entry): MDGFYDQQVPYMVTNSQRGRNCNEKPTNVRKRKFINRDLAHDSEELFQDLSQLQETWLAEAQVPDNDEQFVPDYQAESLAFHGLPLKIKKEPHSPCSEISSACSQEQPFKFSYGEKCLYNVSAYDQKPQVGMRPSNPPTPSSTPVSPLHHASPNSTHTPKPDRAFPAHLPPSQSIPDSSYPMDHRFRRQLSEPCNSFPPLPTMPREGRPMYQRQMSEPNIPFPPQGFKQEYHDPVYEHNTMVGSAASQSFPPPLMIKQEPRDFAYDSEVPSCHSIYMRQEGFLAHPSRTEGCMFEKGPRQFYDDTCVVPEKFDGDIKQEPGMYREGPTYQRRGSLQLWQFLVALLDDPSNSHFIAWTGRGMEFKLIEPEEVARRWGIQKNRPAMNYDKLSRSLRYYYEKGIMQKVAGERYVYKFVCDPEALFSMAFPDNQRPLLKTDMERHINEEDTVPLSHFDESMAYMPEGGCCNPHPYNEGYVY
In short: as §1

CCACTG was tested, and the binding signal [1] was 1.16 fold enrichment (6-mer frequency, TF over GST control), the binding signal [2] was 1.11 fold enrichment (6-mer frequency, TF over GST control) and the binding signal [3] was 1.25 fold enrichment (6-mer frequency, TF over GST control). The binding signal [4] was 1.23 fold enrichment (6-mer frequency, TF over GST control), the binding signal [5] was 1.28 fold enrichment (6-mer frequency, TF over GST control) and the binding signal [6] was 1.19 fold enrichment (6-mer frequency, TF over GST control). The binding signal [7] was 1.16 fold enrichment (6-mer frequency, TF over GST control), the binding signal [8] was 1.15 fold enrichment (6-mer frequency, TF over GST control) and the binding signal [9] was 1.2 fold enrichment (6-mer frequency, TF over GST control). The binding signal [10] was 1.19 fold enrichment (6-mer frequency, TF over GST control), the binding signal [11] was 1.15 fold enrichment (6-mer frequency, TF over GST control) and the binding signal [12] was 1.08 fold enrichment (6-mer frequency, TF over GST control). For the same sequence, the binding signal [13] was 1.34 fold enrichment (6-mer frequency, TF over GST control), the binding signal [14] was 1.2 fold enrichment (6-mer frequency, TF over GST control) and the binding signal [15] was 1.18 fold enrichment (6-mer frequency, TF over GST control). For the same sequence, the binding signal [16] was 1.17 fold enrichment (6-mer frequency, TF over GST control), the binding signal [17] was 1.04 fold enrichment (6-mer frequency, TF over GST control) and the binding signal [18] was 1.31 fold enrichment (6-mer frequency, TF over GST control).
